Screens (PubChem)
TDP1 inh: qHTS Assay for Inhibitors of Tyrosyl-DNA Phosphodiesterase (TDP1); Tyrosyl-DNA phosphodiesterase 1 (Homo sapiens), Q9NUW8; 350,000 tested, 0.28% active; AID 485290, 2010; Potency, µM (top dose mostly 130 µM), inactives show top-dose activity change, negative = inhibition, hits mostly inhibitors; recombinant TDP1, AlphaScreen DNA substrate cleavage; also: nearly all actives have a fitted effect of over 40% in size
Target sequence (Q9NUW8 whole entry, looked up): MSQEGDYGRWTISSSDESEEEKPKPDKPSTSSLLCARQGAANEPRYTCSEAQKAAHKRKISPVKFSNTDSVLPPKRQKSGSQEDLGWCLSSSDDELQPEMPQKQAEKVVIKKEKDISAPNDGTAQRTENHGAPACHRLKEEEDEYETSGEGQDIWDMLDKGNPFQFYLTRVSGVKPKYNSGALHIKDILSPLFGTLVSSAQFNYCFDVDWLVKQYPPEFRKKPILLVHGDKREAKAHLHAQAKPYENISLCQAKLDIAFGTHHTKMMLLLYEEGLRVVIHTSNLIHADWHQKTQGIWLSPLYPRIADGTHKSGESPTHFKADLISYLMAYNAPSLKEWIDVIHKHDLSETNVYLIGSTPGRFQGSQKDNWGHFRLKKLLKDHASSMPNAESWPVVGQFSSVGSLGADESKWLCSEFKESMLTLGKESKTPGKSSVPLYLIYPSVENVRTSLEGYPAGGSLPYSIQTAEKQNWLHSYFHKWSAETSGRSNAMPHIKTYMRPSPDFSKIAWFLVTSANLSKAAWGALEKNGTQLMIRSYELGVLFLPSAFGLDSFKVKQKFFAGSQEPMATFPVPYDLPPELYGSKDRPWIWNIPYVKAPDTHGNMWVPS
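Tdp1 1 nM final; 15 min RT w/ cpd; substrate 15 nM, 5 min; beads 10 ug/ml, 10 min; AlphaScreen read. Neg ctrl: no enzyme.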
TDP1 cell noCPT: qHTS for Inhibitors of human tyrosyl-DNA phosphodiesterase 1 (TDP1): qHTS in cells in absence of CPT | Potency, µM (series often up to 46.2 µM), for inactives: at the top dose activity change, negative = growth inhibition, hits mostly inhibitors | 420,000 tested, 15% active | DT40 Tdp1-/- hTDP1 cells, no CPT, ATP luminescence, 48 h | AID 686978, 2013; also: nearly all actives have a fitted effect of over 55% in size
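DT40 Tdp1-/-;hTDP1 cells, no CPT (DMSO vehicle only), 400 cells/well; compounds pin-transferred; ≥48 hr, 37 °C; CellTiter-Glo 30 min RT dark, luminescence read.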
Gal4-VP16 FLuc: VP16 counterscreen qHTS for inhibitors of ROR gamma transcriptional activity | 310,000 tested, 3.5% active | Potency, µM (top dose mostly 53.6 µM), without a hit: at the top dose activity, negative = inhibition, actives largely listed as inhibitors | Drosophila S2 Gal4-VP16 UAS-luciferase, luminescence, 20 h | AID 2546, 2010;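 also: Gal4-VP16 expression switched on by copper sulfate through the metallothionein promoter; nearly all actives have a fitted effect of over 50% in size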
TDP1 cell CPT: qHTS for Inhibitors of human tyrosyl-DNA phosphodiesterase 1 (TDP1): qHTS in cells in presence of CPT; chicken DT40 Tdp1-/-;hTDP1 cells + 20 nM CPT, ATP luminescence, 48 h; Potency, µM (highest dose often 46.2 µM), without a hit: at the top dose activity change, negative = growth inhibition, hits mostly inhibitors; 420,000 tested, 12% active; also: nearly all actives have a fitted effect of over 55% in size
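Chicken DT40 Tdp1-/- cells complemented with human TDP1, 400 cells/well, exposed to compounds plus 20 nM camptothecin for at least 48 h at 37 C; viability read as ATP content by CellTiter-Glo luminescence.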
RORgamma inh: qHTS for inhibitors of ROR gamma transcriptional activity | Nuclear receptor ROR-gamma (Mus musculus), P51450 | Drosophila S2 Gal4-RORgamma UAS-luciferase reporter, 20 h | Potency, µM (doses to about 53.6 µM), for the others: top-dose activity change, negative = inhibition, usual class: inhibitors | 310,000 tested, 5.4% active | AID 2551, 2010; also: nearly all actives have a fitted effect of over 60% in size
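Stably transfected Drosophila Schneider cells are the test system, with ROR gamma fused to Gal4 and luciferase under UAS control; luminescence is read after 20 hr of 700 uM copper sulfate induction at ambient temperature.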
* hit, by the source's call; ? = inconclusive; . = no result given; [ ] = another dose, or the depositor's remark. Shown are actives, neighbours in structure and some others; about 19% of the full set was active somewhere. Calls follow the shape of the dose curve; as a rule, active = well fitted curve in the direction sought with a large enough effect; inconclusive = small, poorly fitted or top-dose-only effect, or another doubt; inactive = no such curve, though single readings can be large; an effect the other way counts as inactive or inconclusive. % is scaled to controls: 0 for no effect and ±100 for the full control effect; potency is read from the fitted curve at half-maximal effect.

SMILES	TDP1 inh	TDP1 cell noCPT	Gal4-VP16 FLuc	TDP1 cell CPT	RORgamma inh
Cc1[nH]c2ccccc2c1N=Nc1ccccc1F	-2%	?	-2%	?	24%
O=c1[nH]nc(CNc2ccc(O)cc2)c2ccccc12	2%	21µM*	-24%	?	-44%
Cc1ccc(S(=O)(=O)N2CCN(C(=O)[C@H](Cc3ccccc3)NC(=O)c3ccco3)CC2)cc1C	1%	16µM*	.	?	.
O=C(/C=C/c1ccccc1Cl)c1ccccc(=O)c1O	11%	4.1µM*	5.6µM*	2.9µM*	3.5µM*
Cc1cc(=O)n2c(-c3ccc(Cl)cc3)csc2n1	.	-15%	19%	10%	-2%
CC(C)CNC(=O)c1cccc2c(-c3cccc(C(N)=O)c3)coc12	.	?	.	23µM*	.
C/C(CC(=O)Nc1ccc(C)c(Cl)c1)=N\NC(=O)Cc1cnc(N)s1	-4%	-12%	?	-8%	26%
N#CC1=C(N)NC(=S)C(C(N)=O)C1c1ccc([N+](=O)[O-])cc1 (configuration not stated)	11%	-6%	13µM*	5%	?
CCN1CCN(c2ccc(S(=O)(=O)N3CCCCC3)cc2NC(=O)c2sccc2C)CC1	7%	23µM*	.	?	.
COc1ccc2cc3cc(C(=O)NC4CC4)sc3nc2c1	-1%	18µM*	?	23µM*	?
O=C1c2ccccc2[C@@H]2C[C@@H](O)[C@H](Nc3cccc(C(F)(F)F)c3)CCN12	-2%[56.1 µM]	?	.	23µM*	.
COc1ccc(-c2nc(C#N)c(N3CCN(C(=O)c4ccco4)CC3)o2)cc1OC	4%	?	-10%	?	-21%
O=C(Cn1c(=O)c2c3c(sc2n(Cc2ccccc2)c1=O)CCCC3)NCCO	.	?	-12%	?	45%
Cc1ccccc1C(=O)NC(C)C1CC2CCC1C2 (configuration not stated)	.	?	-16%	13%	-12%
COC(=O)c1ccccc1NC(=O)Nc1c(C)n(C)n(-c2ccccc2)c1=O	1%	24%	-4%	-1%	25%
COc1ccc(N2C(=O)CC(n3c(CCCCO)nc4ccccc43)C2=O)cc1 (configuration not stated)	8%	?	7%	?	-43%
Cc1cc(NCc2ccncc2)ccc1Br	?	-27%	3%	?	15%
Cn1cc(CN2CCc3sccc3C2)c(-c2ccccc2F)n1	-1%	-26%	-5%	-3%	11%
FC(F)(F)c1nc2ccccc2n2c(-c3ccc(Cl)cc3Cl)nnc12	3%	21µM*	2%	21µM*	-6%
Cc1c(CC(=O)NCCCC(=O)O)c(=O)oc2cc3c(cc12)CCC(C)(C)O3	.	?	7.1µM*	?	5µM*
O=C1OCCC1Sc1nnc(-c2ccc(Cl)cc2Cl)o1 (configuration not stated)	2%	-16%	?	11%	7.9µM*
COc1ccc(-c2c3c(=O)n(C)c(=O)n(C)c3cn2-c2cc(OC)ccc2OC)cc1	10%	23µM*	19%	?	?
COc1cccc(CNC(=O)c2[nH]c3cc(C)ccc3c2Sc2ccccc2)c1	11%	15µM*	.	?	.
O=C1N/C(=N/O)S/C1=C/c1cccc([N+](=O)[O-])c1	2%	-5%	-10%	10%	16%
CC(c1nc2ccccc2c(=O)[nH]1)N1CCN(S(=O)(=O)c2ccc(F)c(Cl)c2)CC1 (configuration not stated)	.	?	.	18µM*	.
SMILES	TDP1 inh	TDP1 cell noCPT	Gal4-VP16 FLuc	TDP1 cell CPT	RORgamma inh
CCc1ccc(OCC2Cn3c(nc4c3c(=O)[nH]c(=O)n4C)O2)cc1 (configuration not stated)	.	26µM*	-14%	?	37%
Cc1ccc(C(=O)NNC(=O)CCOc2cccc(C)c2)cc1	0%	-6%	.	-15%	.
CC1CCCN(C(=O)CN2CCC(c3nc4ccc(Cl)cc4[nH]3)CC2)C1 (configuration not stated)	1%	?	-8%	?	-35%
O=C(NNc1nc(-c2ccccc2)cs1)c1ccc(F)cc1	12%	1%	11µM*	5%	2µM*
O=C(COC(=O)c1cc2c(s1)CCCCC2)NC1CCS(=O)(=O)C1 (configuration not stated)	0%	-30%	.	-30%	.
CN(CC(=O)Nc1ccc(Cl)c(C(F)(F)F)c1)C(=O)/C=C/c1ccco1	-3%	18µM*	1%	18µM*	40%
CCOc1cc(NS(=O)(=O)c2ccc(OC)cc2)c(OCC)cc1NC(=O)c1ccco1	-3%	23µM*	17%	21µM*	-12%
CCOC(=O)N1CCc2c(sc3c2C(=O)NC(c2ccc(C(=O)OC)cc2)N3)C1 (configuration not stated)	0%	13µM*	.	7.3µM*	.
CCOCCCNC(=O)C1CCC(CNS(=O)(=O)c2cccc3nsnc23)CC1 (configuration not stated)	5%	-3%	?	?	20%
Cc1ccc(-n2nc3ccc(NC(=O)c4ccc5c(c4)OCO5)cc3n2)cc1	-2%	?	?	?	23%
Cc1c(CN2CCCC(C(=O)Nc3cccc(-n4cccn4)c3)C2)cnn1C (configuration not stated)	3%	-6%	5%	-11%	-6%
CCOC(=O)N1CCN(C(=O)c2ccc(N3C(=O)CCC3=O)cc2)CC1	2%	3%	-4%	-1%	-4%
CCOC(=O)c1nnc(-c2ccccc2)nc1N1CCSCC1	3%	?	-2%[10 µM]	-14%	10%
CCOc1ccc(S(=O)(=O)N2CCCC(C(=O)N3CCN(c4ccccc4)CC3)C2)cc1 (configuration not stated)	5%	21µM*	?	16µM*	?
Cc1c(NC(=O)/C(C#N)=C/c2ccc(-c3ccccc3Cl)o2)c(=O)n(-c2ccccc2)n1C	8%	29µM*	-4%	?	26%
COc1cc(CC(NC(C)=O)C(=O)NC2CCN(S(=O)(=O)c3ccc(NC(C)=O)cc3)CC2)cc(OC)c1 (configuration not stated)	.	5%	0%	11%	-16%
CC1=NN(C(N)=S)C(=O)C1N=Nc1ccc(F)cc1 (configuration not stated)	.	?	1.3µM*	-24%	1µM*
O=C(NCCc1ccc(Cl)cc1)C1COc2ccccc2O1 (configuration not stated)	10%	-28%	-1%	-1%	5%
Cc1ccc(NC(=O)C2CCC(CNS(=O)(=O)c3cccs3)CC2)cc1C (configuration not stated)	5%	15µM*	.	15µM*	.
Cc1ccccc1OCCn1cc(C(=O)C(=O)N2CCOCC2)c2ccccc21	5%	?	-23%	-8%	31%
COc1ccc(C(CNC(=O)COc2ccccc2C)N2CCOCC2)cc1 (configuration not stated)	-12%	16µM*	.	21µM*	.
Cc1ccccc1S(=O)(=O)NC(=O)C1(C)CCN1C(=O)c1ccccc1CCc1ccccc1 (configuration not stated)	.	-10%	.	6%	.
O=C(CSc1nnc(NC2CCCCC2)s1)NC1CCS(=O)(=O)C1 (configuration not stated)	2%	4%	-3%	-2%	26%
